# Screening data as filed in PubChem.
# Hits are enriched below; roughly 18% of the tested compounds scored in any of these assays.
# TDP1 cell CPT = DT40-hTDP1 cell growth loss with CPT | chicken DT40 Tdp1-/-;hTDP1 cells + 20 nM CPT, ATP luminescence, 48 h | Potency, µM (top dose mostly 46.2 µM), for the others: top-dose activity change, negative = growth inhibition, hits mostly inhibitors | 420,000 tested, 12% active | AID 686979; further: potency means the concentration at half of the fitted maximal effect; nearly all actives have a fitted effect of over 55% in size
#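 Cell growth measured by CellTiter-Glo luminescence after a minimum 48 h, 37 C compound exposure with 20 nM CPT in Tdp1-knockout DT40 cells stably expressing hTDP1, seeded 400/well; qHTS titration format.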
# DT40 TDP1 no CPT = qHTS for Inhibitors of human tyrosyl-DNA phosphodiesterase 1 (TDP1): qHTS in cells in absence of CPT. DT40 Tdp1-/- hTDP1 cells, no CPT, ATP luminescence, 48 h. AID 686978, 2013. 420,000 tested, 15% active. Potency, µM (doses to about 46.2 µM), for inactives: top-dose activity change, negative = growth inhibition, usual class: inhibitors; further: potency means the concentration at half of the fitted maximal effect; nearly all actives have a fitted effect of over 55% in size
#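 A cellular qHTS used chicken DT40 cells lacking endogenous Tdp1 but carrying stably transfected human TDP1. Compounds were applied without camptothecin, and cell growth kinetics were judged by ATP-dependent luminescence after ≥48 hr.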
# CtBP-E1A inh = blocks the CtBP interaction with E1A. AlphaScreen GST-E1A/His-CtBP binding, 1536-well; stronger effect = lower value. activity change, % (test concentration not listed). 340,000 tested, 0.49% active. AID 651724; in the data active means activity change below about -65%; inconclusive means mostly about -30% to -63%
#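 Homogeneous bead-based format: GST-tagged E1A captured on glutathione donor beads, His-tagged CtBP on nickel acceptor beads; compounds precede bead addition by 2 h at 37 °C.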
# Six1-Eya2 blk = blocks human Six1 binding to Eya2; Q15475+O00167; 360,000 tested, 0.56% active; AlphaScreen GST-Six1/His-Eya2 binding, biochemical; stronger effect = lower value; activity change, % (concentration not given with the values); in the data active means activity change below about -65%; inconclusive means mostly about -30% to -63%
#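 AlphaScreen luminescence read after one hour at 37 °C in darkness. Pin-transferred compounds met GST-Six1 and His-Eya2 protein (5X stock 250 nM/500 nM) plus glutathione donor and Ni-chelate acceptor beads (5X, 50 ug/mL).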
# TDP1 block = blocks human tyrosyl-DNA phosphodiesterase 1. Q9NUW8. recombinant TDP1, AlphaScreen DNA substrate cleavage. Potency, µM (highest dose often 130 µM), inactives show top-dose activity change, negative = inhibition, usual class: inhibitors. 350,000 tested, 0.28% active. AID 485290; further: potency means the concentration at half of the fitted maximal effect; nearly all actives have a fitted effect of over 40% in size
# Target sequence (Q9NUW8 whole entry, looked up): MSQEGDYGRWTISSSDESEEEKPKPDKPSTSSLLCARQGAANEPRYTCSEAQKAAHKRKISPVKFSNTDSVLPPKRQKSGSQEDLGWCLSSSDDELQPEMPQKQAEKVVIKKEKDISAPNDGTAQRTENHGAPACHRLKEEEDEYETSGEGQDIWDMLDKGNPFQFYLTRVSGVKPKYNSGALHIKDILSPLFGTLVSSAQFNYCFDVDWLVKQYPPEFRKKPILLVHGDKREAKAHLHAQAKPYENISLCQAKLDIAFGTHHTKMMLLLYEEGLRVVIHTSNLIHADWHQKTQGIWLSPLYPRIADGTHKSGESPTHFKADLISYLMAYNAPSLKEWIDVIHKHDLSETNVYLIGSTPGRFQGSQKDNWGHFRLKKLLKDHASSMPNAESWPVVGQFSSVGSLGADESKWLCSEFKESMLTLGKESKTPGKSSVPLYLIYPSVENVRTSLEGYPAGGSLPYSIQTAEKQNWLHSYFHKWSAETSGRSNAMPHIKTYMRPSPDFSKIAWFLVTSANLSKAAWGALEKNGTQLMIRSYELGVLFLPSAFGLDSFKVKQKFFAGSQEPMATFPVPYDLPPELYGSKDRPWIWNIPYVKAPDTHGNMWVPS
#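 Signal: AlphaScreen proximity between streptavidin donor and anti-FITC acceptor beads on intact substrate. Reaction: Tdp1 1 nM, substrate 15 nM final, 5 min RT after 15 min compound preincubation.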
# IL-1B inflam inh = inflammasome signaling inhibition, IL-1 beta readout; THP-1 LPS/ATP IL-1B secretion, AlphaLISA, 16 h; stronger effect = lower value; activity change, % at 57.5 µM; 360,000 tested, 4.7% active; AID 743279; in the data active means activity change below about -50%; inconclusive means mostly about -30% to -49%
#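 Secreted IL-1B measured by AlphaLISA bead assay after 16 h compound exposure of THP-1 cells; compounds (final up to 57.5 uM) added 1 h before LPS (250 ng/mL) and ATP (1.25 mM) stimulation; lower signal means less secretion.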
# * = called active by the depositor; ? = inconclusive; nt = no result given; [ ] = another dose, or the depositor's remark. Unless noted, the call rests on the fitted dose curve; in most records, active means well fitted curve in the direction sought with a large enough effect; inconclusive means small, poorly fitted or top-dose-only effect, or another doubt; inactive means no such curve, though single readings can be large; an effect the other way counts as inactive or inconclusive. On the % scale 0 is the no-effect control and ±100 the full control effect.
SMILES,TDP1 cell CPT,DT40 TDP1 no CPT,CtBP-E1A inh,Six1-Eya2 blk,TDP1 block,IL-1B inflam inh
NC(=O)c1ccc(NC(=O)Cc2cccs2)cc1,-13%,-3%,3,-6,0%,6
Cc1ccc(C)n1-c1c(C(=O)NCCC(C)C)sc2ncccc12,16µM*,18µM*,nt,nt,8%,nt
O=C(NCCc1ccccc1)C(c1cccs1)N(C(=O)CCl)c1ccc(Cl)cc1 (configuration not stated),1.8µM*,1.6µM*,4,-4,5%,-98*
CN1CCN(c2nc(-c3cccc(C#N)c3)nc3ccccc23)CC1,?,?,nt,nt,10%[56.1 µM],nt
Cc1ccc(-c2cc(C(=O)N3CCCc4ccccc43)c3ccccc3n2)cc1,?,23µM*,7,-3,2%,-10
COc1cc(OC)c(-c2oc3ccccc3c(=O)c2O)c(OC)c1,8.2µM*,7.3µM*,-1,-4,nt,9
COC(=O)[C@@]1(Cc2ccccc2)[C@H]2c3cc(C(=O)N4CCCC4)n(CCSCCO)c3C[C@H]2CN1C(=O)c1ccccc1,nt,nt,nt,nt,11%,nt
Nc1ccc(-c2nc3ccc(C(=O)O)cc3s2)cc1,-30%,-26%,-11,-11,79µM*,4
Cc1cc(=O)[nH]c2nnc(-c3ccc(Br)cc3)n12,-22%,-13%,2,6,nt,-5
Cc1[nH]c2ccccc2c1C(=O)CN1C(=O)NC2(CCCCCC2)C1=O,-10%,?,nt,-4,3%,-20
CSCC[C@H](NC(=O)OC(C)(C)C)C(=O)N/N=C/c1cccc2nccnc12,?,?,-23,?,4%,24
CC(C)(C)NC(=S)NNC(=O)c1ccccc1Cl,15µM*,10µM*,2,0,-3%,34
CCOC(=O)c1c(S(=O)(=O)N2CCCC(C(=O)Nc3cccc(CC)c3)C2)c(C)n(CC)c1C (configuration not stated),18µM*,?,nt,nt,3%,nt
CCOC(=O)CNC(=O)CSc1nnc(C)c(=O)[nH]1,-6%,0%,-2,-7,-3%,11
O=C(CO/N=C/c1ccc(OC(F)F)cc1)NCc1ccco1,?,-2%,-7,-10,2%,12
CC(C)C[C@H](NC(=O)N1CCn2c1nc1ccccc12)C(=O)N1CCCCC1,?,21µM*,nt,3,1%,-5
C[C@H](N)c1nnc(SCC(=O)c2ccc(Cl)cc2)o1,4%,-1%,-12,-9,5%,12
CC(C)(C)OC(=O)Nc1ccccc1-n1nnnc1C(C(=O)c1ccccc1)N1CCN(c2ccccn2)CC1 (configuration not stated),?,?,-4,-4,nt,-4
CC(C)C(NS(=O)(=O)c1ccc2c(c1)C(C)(C)C(=O)N2C)C(=O)NCc1ccccc1Cl (configuration not stated),1%,-22%,2,2,nt,6
CCN1CCN(C(=O)/C=C/c2c(F)cccc2Cl)CC1,10%,0%,7,8,nt,-5
Cc1cccc(-c2noc(CN(C(=O)c3ccc(C)c(C)c3)C(C)C)n2)c1,5.2µM*,3.7µM*,nt,nt,0%,nt
COC(=O)Nc1ccc(OCc2ccccc2)cc1,-27%,-13%,-8,0,0%,-3
COc1ccc(CNC(=O)c2c(O)c3ccccc3n(C)c2=O)cc1,6%,-6%,6,6,nt,-12
O=C(CN1CCOc2ccccc21)NCc1ccccc1,-5%,-3%,-1,1,3%,31
N#Cc1c(C(F)(F)F)cc(-c2ccccc2)nc1SCCN1CCOCC1,21µM*,?,13,4,3%,-16
SMILES,TDP1 cell CPT,DT40 TDP1 no CPT,CtBP-E1A inh,Six1-Eya2 blk,TDP1 block,IL-1B inflam inh
NC(Cc1ccccc1)c1csc(Nc2ccc(C(=O)NCCO)cc2)n1 (configuration not stated),?,?,-9,-16,nt,-19
CN1CCC(N(C)C(=O)/C(C#N)=C/c2ccccc2)CC1,-25%,0%,2,5,nt,-18
CC(C)Cn1cc(NC(=O)NCc2ccccc2Cl)c2ccccc2c1=O,?,18µM*,nt,nt,1%,nt
COc1ccccc1NC(=S)N(CCCN(C)C)Cc1cc2cc3c(cc2[nH]c1=O)OCO3,-1%,-16%,-24,2,2%,-23
CNCC(=O)NCC(=O)N[C@@H](Cc1ccccc1)C(=O)N[C@@H](CC(C)C)C(=O)O,-17%[4.12 µM],-15%[4.12 µM],nt,nt,-7%,nt
Cn1nnc2c[n+](CC(=O)c3ccc4ccccc4c3)cc(Br)c21,?,15µM*,4,4,2%,-101*
Cc1ccc(S(=O)(=O)N2CCOCC2)cc1C(=O)N(C)CCOc1ccc(Cl)cc1,?,16µM*,3,5,-3%,-16
Cc1ccc(S(=O)(=O)N2CCN(CCOc3cccc(C)c3)CC2)cc1,-18%,7.3µM*,?,-7,-1%[56.1 µM],-21
NS(=O)(=O)c1ccc(NC(=O)c2nc(S(=O)(=O)Cc3ccccc3F)ncc2Cl)cc1,10µM*,7.1µM*,nt,nt,nt,nt
O=C(NNC(=O)c1sc2ccccc2c1Cl)Nc1ccc(Cl)cc1,-15%,-3%,8,-2,6%,-2
c1ccc(CNc2ncnc3sc4c(c23)CCCC4)nc1,16µM*,23µM*,-3,-5,2%,-12
Cn1c(=O)c2cc(NC(=S)NCc3ccccc3F)ccc2n1Cc1ccccc1,16µM*,15µM*,-6,-1,nt,-14
O=S(=O)(NCC(c1cccnc1)N1CCN(c2ccccc2)CC1)c1cccs1 (configuration not stated),-5%,?,-2,-11,5%,-10
CCOC(=O)CCNC(=O)N1CCCC(C(=O)c2cc(C)c(OC)c(C)c2)C1 (configuration not stated),?,?,0,2,nt,4
COc1ccccc1NC(=O)C1=C(C)Nc2nc(SCc3ccccc3F)nn2C1c1ccncc1 (configuration not stated),-6%,-24%,nt,nt,3%,nt
Cc1cccc(CN2C(=O)c3ccccc3Sc3ccc(C(=O)NCCN4CCOCC4)cc32)c1,-1%,?,-2,6,10%,-68*
